Measurements published in the OligoGym collection.

The sequences below were run against GALNT9 (assay: pooled miR-30 sensor sort-seq; sequence = guide strand). Conditions: shRNA.
Also: reference of the scale not given here.

Sequence	sensor-assay potency score (higher = more potent)
TTTCTGATCATCCACTTCTGCC	-1.06
TTGCTGTTTCTCACCTCTCCGT	-0.669
TTACCAGACCACAAGGAGCTGC	-0.143
TAGTAGTCAATGTCGTTGTTGT	0.0429
TTGTTGTAGGGCTTCCTGGTGC	0.157
TTGTAGACCCTCATCTCCGGGT	-0.631
TTTCTCACCTCTCCGTACGTGA	-0.461
TTCGACATGGGGATGTTCCAGG	-0.845
ATAGTAGTCAATGTCGTTGTTG	-0.487

The sequences below were run against GALNTL4 in the same assay as above. Conditions: shRNA.

Sequence	sensor-assay potency score (higher = more potent)
TTCCTCCAGCTTCTTGTCGGGC	-1.36
TACTCTTCTATCTCAAAGTTGT	-0.112
TGGATCTGCTGACTGCTCGTGT	-0.605
ATATTCGGTCAGCTTCTCCTTC	-0.121
TTGTCATCATCATCCACGGTGG	-0.503
AATAGTTTGATATCATACCATC	-1.73
TTCAGTTCCTCGTTACTGCTGT	0.73
TCGGTTGTCATCATCATCCACG	-0.664
TTGACGTCCACCAGGCATCGGT	-0.813
TTTGTCTTCCTCCAGCTTCTTG	-1.15
TTGATATCATACCATCACCTAC	-1.18

These sequences were tested against GALT in the same assay as above. Conditions: shRNA.

Sequence	sensor-assay potency score (higher = more potent)
TAGATCATCACGCTCAGCAGGG	-0.0859
TATAGGCCTGCTGAGATCGCTC	-0.708
TAATTCAGCAAGACTGTTGAAA	0.0574
TTCCTGAGTAGCTCCTGGCGGC	-0.283
TTTGTTTTCAAAGATCTGCACC	-0.471
TACTAACCAGTGCTCACTGGTT	-0.859
AAAGAGGTTGTCATACTTGGTC	-0.351
ATACTTGGTCAAGAGCTTCTTC	-0.165
TTGGTCAAGAGCTTCTTCATGA	-0.31
TTCCTTCCTGAGTAGCTCCTGG	-0.401
TTCACCTCTCCGTTGGCTCGGA	-0.467
TTGTCAAACAGGAAGGTGCTAT	-0.0645
TTTTCAAAGATCTGCACCCAAG	-1.61
TGAATTTCCGGACAGTGGCAGA	-0.779
AAGCATTTCGTAGCCAACCATG	-1.22
TTGCCCGGAAGGTTGCTGCTGC	-0.354
TAGCCAACCATGAATTTCCGGA	-0.189
AAGAGCTTCTTCATGATGGAGG	-0.296
ATATCTGGCAGGAAACTGCTGG	-0.342
AAGGGGACCAGTACTAACCAGT	-0.813
